Experimental data from PubChem BioAssay AID652067 (The Scripps Research Institute Molecular Screening Center, 2013).
In all, about 370,000 compounds went through this assay and about 5,400 (1.5%) were called active.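 Rule for the calls: active = activation above the mean of all tested compounds plus 3 SD (cut at about 5.5% in these data); inactive = the rest.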 The list comes from a sample in which actives are over-represented; it also holds similar structures and randomly drawn compounds.

tested on: DAF-12 nuclear receptor (Haemonchus contortus); test: hcDAF-12 driven luciferase reporter activation – cell-based, luminescence, HEK293, lit1-tk-luc reporter, primary screen (AID 652067); settings: HEK293 hcDAF-12 lit1-tk-luc reporter, at 6.8 µM, stronger effect = higher value, 0% DMSO, 100% Δ7-dafachronic acid;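 note: 100% = response to 3 µM Δ7-dafachronic acid high control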

activation, active:
Cc1cccc(C(=O)N2CCc3c([nH]c4ccccc34)C2CC(C)C)n1 (configuration not stated) 6.78%, c1ccc(-c2cc(-c3ccccc3)[nH]n2)cc1 11.7%, Cc1nc(SCC(=O)NC2CCCC2)[nH]c(=O)c1C 5.79%, O=[N+]([O-])c1ccc2oc(-c3cccc(O)c3)nc2c1 15.4%, NC(=O)c1ccccc1N=Cc1ccc2ccccc2c1 10.7%, c1ccc2sc(NN=C3CCCC3)nc2c1 9.02%, CC(CCc1ccccc1)NC(=O)c1cnc(Cl)c(Cl)c1 (configuration not stated) 6.18%, CC(=O)N1CCN(c2ccccc2NC(=S)NC(=O)c2cc3ccccc3o2)CC1 7.26%, Cn1c(=N)n(CC(O)c2ccccc2)c2ccccc21 (configuration not stated) 6.33%, COc1cc2ccccc2cc1C(=O)N(CCN(C)C)c1nc2c(F)cccc2s1 6.37%

activation, inactive:
O=C(Nn1c(-c2ccc(Cl)cc2)nc2ccccc2c1=O)c1cccnc1Cl 0.57%, COc1cccc(CNC(=O)[C@H]2CCCN2C(=O)[C@H]2CCCN2C(=O)C2CCCCC2)c1 0.47%, CCn1c(SCC(=O)NCC2CCCO2)nc2ccccc21 (configuration not stated) 1.17%, COC(=O)c1c(-c2ccc(OC)cc2)c2c(c3c4ccccc4n(S(=O)(=O)c4ccc(C)cc4)c13)C(=O)N(C)C2 1.29%, COC(=O)[C@]12C[C@H](CC(=O)NCc3cccc4ccccc34)C(=O)N(CCc3ccc(OC)c(OC)c3)C1=C[C@H](C1CCCC1)O[C@@H]2C -3.52%, COc1ccc(OCc2cc(C(=O)NCC3(C)COC3)no2)c(Cl)c1 1.3%, CC(=O)Nc1nc2ncccn2c1-c1ccc(C(F)(F)F)cc1 -1.9%, CCOc1ccc(C(=O)Nc2ccc(CN3CCOCC3)cc2)cc1Cl -3.09%, c1ccc2c(CCN3CCNC[C@H]3Cc3cccc4ccccc34)cccc2c1 -0.26%, O=C1c2ccccc2C(c2nc3ccccc3[nH]2)N1c1ccccc1 (configuration not stated) -0.51%, CCCC1CCC2(CCCN2CCOC(=O)NCc2ccccc2)CC1 (configuration not stated) -0.18%, COc1cccc(NC(=O)CN(C)C(=O)CSC(=S)N2CCCC2)c1 0.17%, CC(c1ccc(N)cc1)c1cn(C)c2ccccc12 (configuration not stated) -2.32%, Cc1ccc(-n2nc(N)c3c(=O)oc(N(C)C)nc32)cc1 0.85%, COC(=O)[C@]12C[C@H](CC(=O)N3CCN(C(=O)C4CC4)CC3)C(=O)N(Cc3ccc4c(c3)OCO4)C1=C[C@H](C(C)(C)C)O[C@@H]2C -0.45%, COc1ccc([C@H]2OC(=O)C[C@H]2C(=O)N2CCN(c3ccccc3F)CC2)cc1OC -0.81%, CCOC(=O)N1CCN(C(=O)C[C@H]2C[C@@]3(C(=O)OC)C(=C[C@H](C4CCCC4)O[C@@H]3C)N(Cc3ccccc3)C2=O)CC1 -0.64%, C=CCOC/C=C/C#CCN(CC=C)Cc1ccc(OC)cc1OC -3.48%, c1csc(-c2nnc(SCc3nc4ccccc4[nH]3)o2)c1 0.87%, O=C(O)CSc1nccc2ccccc12 0.9%, O=C(NCCCc1ccccc1)[C@H](Cc1ccccc1)NC1(C(=O)NCCc2c[nH]c3ccccc23)CCC1 1.93%, CCOc1ccc(OCc2ccc(C(=O)Nc3cccc(C)n3)o2)cc1 -1.6%, CCCCn1c(N)c(N(CC(C)C)C(=O)c2cccc(S(=O)(=O)N3CCN(C(C)=O)CC3)c2)c(=O)[nH]c1=O -1.13%, C=CCn1c(=O)c(C(=O)Nc2ncccc2O)c(O)c2ccccc21 -0.68%, Cc1cc(NC(=O)Nc2ccccc2[N+](=O)[O-])no1 -0.4%, Cc1ccc(-c2c3c(=O)n(C)c(=O)n(C)c3cn2-n2cnnc2)cc1 2.64%, Oc1ccc(/C=C/c2c(F)cccc2F)c2cccnc12 -3.66%, COc1ccc(-c2nnn(Cc3nc(N)nc(N4CCCCC4)n3)n2)cc1 -2.9%, Cc1nn2c(c1-c1ccccc1)N=C(c1ccco1)CC2c1ccccc1 (configuration not stated) -0.56%, CC(C)N(Cc1ccccc1)C(=O)COC(=O)c1cnccn1 -0.24%, O=C(Oc1ccc(-c2nc(-c3ccccn3)no2)cc1)c1ccccc1 0.86%, O=C(Nc1cccc(Cl)c1)OC1CC2CC1[C@H]1CCCCN1[C@H]2Cc1ccccc1 (some centres not stated) -1.09%, Cc1cc2ncn(CCCCOc3ccccc3)c2cc1C -1.91%, Cc1cc(N2CCN(C(=O)OC(C)(C)C)C[C@H]2C)ccc1N1CCN(Cc2ccccc2)[C@H](C)C1 1.47%, COc1ccc(N2CCN(C(=O)CNC(=O)c3ccc(C(C)(C)C)cc3)CC2)cc1 -2.42%, Nc1nc2c(ncn2[C@@H]2O[C@H](C(=O)N[C@H](Cc3ccccc3)C(=O)NCC3CCCCC3)[C@@H](O)[C@H]2O)c(=O)[nH]1 1.38%, CS(=O)(=O)Nc1ccccc1C(=O)OCC(=O)NC1CC1 0.83%, COC(=O)C1CN(CCc2ccccc2)CCS(=O)(=O)N1Cc1cccc(Cl)c1 (configuration not stated) -1.52%, Cc1ccc(SCCC(=O)NC(C(C)C)C(C)C)cc1 -0.97%, CCOC(=O)Cn1c2c(n(-c3ccc(F)cc3)c1=O)C=C(c1ccccc1)[C@@H](C)C(C(=O)N(C)C1CCCCC1)=C2 -0.1%, Nc1[nH]c(C(=O)c2ccc(Br)cc2)c(-c2ccc3c(c2)OCO3)c1C(=O)NCCc1c[nH]c2ccccc12 0.26%, O=C(NCc1ccc(Cl)cc1)C1CCCN(c2nc3ccccc3o2)C1 (configuration not stated) -2.71%
